Test results reported in the supplement of paper PMC6555819.

How the values were obtained:
Experiment in all cases: PBM binding z-score (relative to random genomic background probes); higher = stronger binding; sequences stand for … in GC…GCGATTGACAGCGTAGAATGAAGG
[1] = tested on: FXR:RXRa (NR concentration 270 nM, RXRa partner concentration 90 nM)
Summary of the method: (§1)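 For binding z-scores, the reference was random background probes on custom Agilent 4×180K protein-binding microarrays. These arrays were incubated 1 h with ligand-free nuclear receptor dimers in PBS pH 7.4, 2% milk, 0.02% Triton X-100, 1 mM DTT, 0.2 mg/mL BSA and 0.4 mg/ml salmon testes DNA. Fluorescence was scanned after antibody detection of each partner (one per run) and regression-normalized.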

[2] = tested on: LXRa:RXRa (NR concentration 270 nM, RXRa partner concentration 90 nM)
Summary of the method: as §1

[3] = tested on: LXRa homodimer (NR concentration 270 nM)
Summary of the method: as §1

[4] = tested on: LXRb:RXRa (NR concentration 270 nM, RXRa partner concentration 90 nM)
Summary of the method: as §1

[5] = tested on: LXRb homodimer (NR concentration 270 nM)
Summary of the method: as §1

[6] = tested on: PPARa:RXRa (NR concentration 270 nM, RXRa partner concentration 90 nM)
Summary of the method: as §1

[7] = tested on: PPARg:RXRa (NR concentration 180 nM, RXRa partner concentration 90 nM)
Summary of the method: as §1

[8] = tested on: PPARg:RXRa 270nM:90nM, anti-RXR (NR concentration 270 nM, RXRa partner concentration 90 nM)
Summary of the method: as §1

[9] = tested on: PPARg:RXRa 30nM:10nM, anti-RXR (NR concentration 30 nM, RXRa partner concentration 10 nM)
Summary of the method: as §1

[10] = tested on: PPARg:RXRa 90nM:30nM, anti-RXR (NR concentration 90 nM, RXRa partner concentration 30 nM)
Summary of the method: as §1

[11] = tested on: PPARg:RXRa DBDmut IVT, anti-RXR (DBD mutation: RXRa K156A/R161A, NR concentration 270 nM, RXRa partner concentration 90 nM)
Summary of the method: as §1

[12] = tested on: PPARg:RXRa IVT, anti-PPARg (NR concentration 270 nM, RXRa partner concentration 90 nM)
Summary of the method: as §1

[13] = tested on: PPARg DBDmut:RXRa IVT, anti-PPARg (DBD mutation: PPARg1 K132A/R137A, NR concentration 270 nM, RXRa partner concentration 90 nM)
Summary of the method: as §1

[14] = tested on: PPARg DBDmut IVT, anti-PPARg (DBD mutation: PPARg1 K132A/R137A, NR concentration 270 nM)
Summary of the method: as §1

[15] = tested on: PPARg homodimer (NR concentration 180 nM)
Summary of the method: as §1

[16] = tested on: PXR:RXRa (NR concentration 270 nM, RXRa partner concentration 90 nM)
Summary of the method: as §1

[17] = tested on: PXR homodimer (NR concentration 270 nM)
Summary of the method: as §1

[18] = tested on: RARa:RXR (NR concentration 270 nM, RXRa partner concentration 90 nM)
Summary of the method: as §1

[19] = tested on: RARa homodimer (NR concentration 270 nM)
Summary of the method: as §1

[20] = tested on: RARb:RXRa (NR concentration 270 nM, RXRa partner concentration 90 nM)
Summary of the method: as §1

Sequence | PBM binding z-score [1] | PBM binding z-score [2] | PBM binding z-score [3] | PBM binding z-score [4] | PBM binding z-score [5] | PBM binding z-score [6] | PBM binding z-score [7] | PBM binding z-score [8] | PBM binding z-score [9] | PBM binding z-score [10] | PBM binding z-score [11] | PBM binding z-score [12] | PBM binding z-score [13] | PBM binding z-score [14] | PBM binding z-score [15] | PBM binding z-score [16] | PBM binding z-score [17] | PBM binding z-score [18] | PBM binding z-score [19] | PBM binding z-score [20]
CGAACTAGGTCGGAACAGGACAGTGAAGGATGAT | -0.0248 | -0.452 | -0.434 | -0.642 | -1 | 0.71 | 1.23 | 0.719 | 0.0935 | 0.234 | 4.12 | 3.56 | 0.508 | -0.428 | -0.2 | -0.28 | -0.583 | 0.314 | -0.0866 | 0.543
AATATAGGGTCATCGTAGGCCAGAGTACGCACAG | 7.57 | 6.66 | 2.71 | 5 | 1.56 | 6.26 | 7.29 | 6.57 | 3.61 | 5.37 | 4.87 | 5.42 | 1.96 | 1.99 | 2.4 | 4.98 | 0.973 | 5.35 | 1.7 | 4.58
TGATATAGGTAAACAGGTGAAAGTCCGTAAGTTA | 0.277 | 0.353 | 0.0822 | 0.388 | 0.0217 | 2.37 | 3.95 | 3.81 | 1.65 | 3.09 | 5.35 | 5.64 | 1.01 | 0.48 | 0.911 | 0.29 | 0.346 | 0.703 | 1.11 | 0.511
GCCTGTAGATCAAGGTTAAGAAAGACTAAGCTAA | 0.000969 | 0.697 | -0.269 | 0.679 | -0.964 | 1.28 | 0.434 | 1.19 | 0.0672 | 0.861 | 0.625 | 0.319 | -0.514 | -0.208 | -0.292 | 0.333 | -0.503 | 0.885 | -1.02 | 0.799
CAGCCTAGCTCAGGGCCAGTATAGGAGGAACGTT | -1.13 | -1.14 | -0.395 | -1.15 | -1.28 | -1.21 | -0.195 | -1.24 | -1.24 | -1.17 | -0.913 | -0.949 | -2.22 | -2.03 | -1.23 | -0.988 | -0.337 | -1.33 | -0.424 | -0.591
CCTCCGAGGACAGAAGGTCAGAGCTGTCCGCTTT | 1.46 | 1.7 | 0.408 | 1.37 | -0.149 | 1.89 | -0.0299 | 0.869 | -0.46 | 0.274 | -0.16 | 0.312 | -1.35 | -1.76 | 2.39 | 1.76 | 0.0922 | 2.49 | 1.09 | 3.23
CCGACTGGGGCAGAAGGTTACCATAAGCCAGCCC | -0.0856 | 1.46 | -0.41 | 0.494 | -1.21 | 1.43 | 1.92 | 3.09 | 0.815 | 2.15 | 1.61 | 1.92 | -0.993 | -1.69 | 0.826 | 0.166 | 0.188 | 0.736 | -0.0153 | 1.25
CCTCGGAGGACAGAAGGTCAGAACTGTCCGCTTT | 0.99 | 1.35 | 0.337 | 1.03 | -0.707 | 1.54 | -0.0634 | 0.635 | -0.743 | 0.0441 | 0.127 | -0.242 | -0.806 | -1.38 | 0.826 | 1.1 | 0.0205 | 1.7 | 0.442 | 2.85
AGAACGAGCGCACGCTGAGTTGATAGCAGAGTAG | -0.57 | -0.901 | -0.709 | -1.02 | -1.26 | -1.16 | 0.302 | -0.706 | -0.622 | -0.45 | -0.589 | -0.892 | -0.82 | -1.39 | -1.63 | -0.74 | -0.523 | -0.952 | -1.05 | -1.05
CGAACTCGGTCAAGGACAGTGAATCTCCGCACGC | 0.923 | 0.427 | -0.214 | -0.232 | -0.75 | 0.927 | 0.826 | 0.618 | -0.54 | -0.129 | 3.2 | 2.25 | -0.0732 | -0.272 | -0.336 | 0.0143 | -0.196 | 0.378 | -0.323 | 2.62
GCTATTAGTTGAAAGGGTAACCGAATGATTCTCG | -0.0135 | 0.398 | 0.254 | 0.557 | -0.148 | 1.63 | 1.39 | 3.38 | 1.36 | 3.03 | 0.535 | 0.734 | 0.307 | 0.443 | 0.807 | 0.366 | 0.207 | 1.02 | 0.465 | 0.813
ATCTCTAGTTAAAGATAGTTCAGTGAATGCAAAT | 0.285 | 1.29 | 0.86 | 0.823 | 0.612 | 0.58 | 0.585 | 0.484 | 0.404 | 0.51 | -0.115 | 0.245 | 0.633 | 1.63 | 0.523 | 0.98 | 1.18 | 1.1 | 1.54 | 0.647
TATAGCAGGCCAGAGGGTCACTCAAGAGGTACGG | 1.02 | 1.2 | -0.173 | 1.21 | -0.338 | 2.59 | 2.56 | 3.15 | 1.56 | 3.12 | -0.0119 | 1.41 | 0.475 | -0.0534 | 1.11 | 1.73 | -0.392 | 2.46 | -0.269 | 2.09
